Screening data: PubChem BioAssay, several laboratories
TRAIL sens C8 – caspase-8 TRAIL sensitization | NB7+C8 cells + TRAIL, ATPlite viability luminescence | inhibition (viability loss, TRAIL sensitization), % at 10 µM | hit rate 1% among 360,000 | AID 624354;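 active = compounds causing at least 50% loss of cell viability in the single-dose screen, relative to plate controls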
HIF-2a inh – inhibitors of HIF-2a | 786-0 RCC cells HIF-2a reporter, luciferase luminescence, overnight | inhibition, % at 18.8 µM | hit rate 0.72% among 360,000 | AID 624352;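 active = inhibition of the luminescence signal of 40% or more relative to plate controls, in a single-dose primary screen at 18.75 µM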
aSyn UTR inh – 5' untranslated region of α-synuclein, MLPCN primary screen. alpha-synuclein 5'UTR reporter, inhibitor activity. hit rate 0.82% among 300,000. inhibition, % (tested at 7.5 µM). AID 1813; in the data active = inhibition above about 60%; inconclusive = no clear call, values can overlap the other calls;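 note: H4 neuroglioblastoma cells stably carrying SNCA 5'UTR luciferase fusion; 0% = DMSO wells and 100% = positive control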
TROY signal inh – inhibitors of TROY-dependent NF-kB signaling; Q293 LMP1-TROYcd NF-kB luciferase reporter, 4 h; inhibition, % at 10 µM; hit rate 0.98% among 360,000; AID 1347056;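 active = compounds whose plate-normalised and pattern-corrected inhibition of the luciferase reporter signal at the single screening dose is 50% or more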
HSP90 inh – inhibitors of HSP90 luciferase refolding in rabbit reticulocyte lysate. luciferase refolding luminescence, 3 h. inhibition, % at 5.6 µM. hit rate 0.91% among 290,000. AID 1789;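 active = inhibition above the screen-wide mean plus 3 SD, computed separately per campaign, cut at about 16% in these data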;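 note: 0% = DMSO wells and 100% = 60 µM geldanamycin wells; inhibitors lower the luminescence because luciferase stays unfolded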
TWEAK Fn14 block – TWEAK-Fn14 signaling inhibition. AID 1159606. inhibition, % at 10 µM. TWEAK-stimulated Fn14 reporter cells, luciferase luminescence, 8 h. hit rate 2% among 360,000; in the data active = inhibition above about 50%
The depositor's hits bear a star; ? = inconclusive; . = no result given. This is a sample that favours compounds with a hit; in the whole collection about 3.9% have one here.

SMILES	TRAIL sens C8	HIF-2a inh	aSyn UTR inh	TROY signal inh	HSP90 inh	TWEAK Fn14 block
Cc1ccc(/C=N/NC(=O)c2ccc(-n3cnnn3)cc2)cc1	10.7	-5.9	.	-9.8	.	43.0
O=C(OCc1ccccc1)c1cccc(-c2nnc(-c3ccccc3)o2)c1	-7.5	10.6	-68.7	-31.3	-2.5	-1.8
Cc1ccn2cc(-c3ccc(O)c(O)c3)nc2c1	76.4*	-106.9	41.2	-16.2	15.2	79.7*
Cc1cc(-c2cn3ccccc3n2)c(C)n1-c1ccccc1	63.6*	-213.7	-46.3	-6.4	1.8	0.3
O=C(NC1CCCCC1)NC1CC2CCC(C1)N2Cc1nnnn1Cc1ccc2c(c1)OCO2 (stereo not drawn)	-0.9	7.3	15.9	.	1.6	87.2*
CCN1CCN(c2oc(/C=C/c3ccccc3)nc2C#N)CC1	-11.6	-93.9	-29.8	52.6*	2.4	21.2
CCCCc1ccc(NC(=O)c2ccc(N(C)S(C)(=O)=O)cc2)cc1	52.8*	-3.6	-41.1	-16.4	1.4	36.9
Cc1ccc(NC(=O)c2cc(S(=O)(=O)N3CCCCC3)c[nH]2)cc1Cl	-17.3	3.9	.	-6.3	.	-15.3
CCn1c(Oc2ccccc2F)nc2c1c(=O)n(C)c(=O)n2C	5.6	20.5	8.8	29.6	0.0	73.1*
CSc1ncccc1C(=O)Nc1ccc2c(c1)OCCO2	-1.3	-34.7	.	2.1	.	50.2*
CN(C)S(=O)(=O)c1ccc(C(=O)OCC(=O)c2csc(N3CCCCC3)n2)cc1	-2.1	-41.5	.	-0.9	.	-15.4
N=c1oc2ccccc2cc1C(=O)Nc1cccc(F)c1	11.8	-249.2	-121.5	-11.4	-6.6	49.9
C=C1CCC[C@]2(C)C[C@H]3OC(=O)C(CNC(CC)CO)[C@H]3CC12 (stereo partly drawn)	0.1	18.8	-37.3	3.5	3.1	57.2*
CCC(C(=O)OCC(=O)N(CC)c1c(N)n(Cc2ccccc2)c(=O)[nH]c1=O)c1ccccc1 (stereo not drawn)	5.4	2.9	.	24.6	.	-0.7
Cn1cccc1/C=N/n1c(-c2ccc(C(C)(C)C)cc2)n[nH]c1=S	53.8*	2.8	-15.5	-39.4	5.0	-6.0
CC1=NOC(=O)/C1=C\c1ccc(-c2ccc(Br)cc2C(=O)O)o1	-7.5	-1.4	-18.9	-15.2	2.1	-2.2
C#CCOCCOCCOCCNc1nc(N2CCN(C(=O)[C@H](Cc3ccc(O)cc3)n3cc([C@@H](N)C(C)CC)nn3)CC2)nc(N2CCN(C(=O)[C@H](CCCCN)n3cc([C@@H](N)CC(C)C)nn3)CC2)n1 (stereo partly drawn)	.	.	12.1	.	-1.5	.
CN1C(=O)/C(=C/c2cn(CC(=O)NCc3ccco3)c3ccccc23)NC1=S	.	.	25.8	.	-1.5	.
CC(C)Cc1nnc(NC(=O)CC(=O)Nc2ccccc2C(=O)O)s1	-10.4	9.1	32.3	-5.1	1.7	50.8*
CCCCCCOc1ccc(/C(N)=N/O)cc1	36.7	-199.9	-173.1	-54.7	-12.8	-5.8
CCOc1ccc(CCNC(=O)COC(=O)COc2ccc(C#N)cc2)cc1OCC	-5.3	-7.2	.	4.2	.	-3.5
COC(=O)/C=C1\OC(c2ccccc2)c2ccccc21 (stereo not drawn)	1.0	-22.2	.	.	.	.
Cc1c(CC(=O)NCCC(=O)O)c(=O)oc2cc3oc4c(c3cc12)CCCC4	2.3	16.6	8.4	10.6	-4.0	-0.1
O=C1C(c2cc(=O)c3ccccc3[nH]2)=C(O)c2ccccc21	69.9*	-259.7	-118.0	-30.3	0.7	40.7
O=C(Nc1ccc([N+](=O)[O-])cc1)Nc1ccc(N2CCOCC2)c2nonc12	21.0	-32.4	15.7	68.8*	-4.1	5.8
COc1ccc(N2CCN(C(=O)CSc3ncccc3-c3nc4ccccc4[nH]3)CC2)cc1	3.1	-11.3	-114.1	4.3	2.7	32.3
Cn1cnc(S(=O)(=O)N2CCCC(c3cc(C(=O)Nc4ccc(F)c(Cl)c4)no3)C2)c1 (stereo not drawn)	-2.5	-140.3	.	-26.6	.	-28.9
COc1ccc(Br)c(Cn2c(C)c(C(=O)NCc3ccccc3C(F)(F)F)sc2=O)c1	1.8	6.1	.	69.1*	.	13.5
CCN(CC)c1ccc(NC(=O)Nc2ccc(C(C)=O)cc2)cc1	5.2	-30.0	-68.4	-18.9	0.1	2.9
O=[N+]([O-])/C=C/c1cn(Cc2ccc(F)cc2)c2ccccc12	10.3	22.4	63.2*	6.7	1.2	19.0
